According to PubChem BioAssay (NCI):
Compounds without any hit were thinned out: in the full panel of roughly 83,000, 20% have a hit.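 Plates (96-well) were seeded with cells, treated with compound at one concentration, and incubated for 48 hours before percent growth was determined.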 Values without a mark were called inactive. Active and inactive are the calls of the source. How the source made its calls: active means growth percent below 10; inactive means the rest.

What was measured:
Experiment in all cases: NCI-60 one-dose screen, 48 h (100 = growth as untreated, 0 = no growth, -100 = all killed)
SR leukemia = conditions: 10 µM unless noted
RPMI-8226 leukemia = conditions: 10 µM unless noted
OVCAR-5 ovarian = conditions: 10 µM unless noted
OVCAR-4 ovarian = conditions: 10 µM
SK-OV-3 ovarian = conditions: 10 µM unless noted
IGROV1 ovarian = conditions: 10 µM unless noted
OVCAR-3 ovarian = conditions: 10 µM unless noted
HS 578T breast = conditions: 10 µM unless noted
NCI/ADR-RES ovarian = conditions: 10 µM unless noted
OVCAR-8 ovarian = conditions: 10 µM unless noted

Structure (SMILES) | growth (SR leukemia) | growth (RPMI-8226 leukemia) | growth (OVCAR-5 ovarian) | growth (OVCAR-4 ovarian) | growth (SK-OV-3 ovarian) | growth (IGROV1 ovarian) | growth (OVCAR-3 ovarian) | growth (HS 578T breast) | growth (NCI/ADR-RES ovarian) | growth (OVCAR-8 ovarian)
O=C(Nc1cccc(F)c1)c1cc(=O)[nH]c2cc(Br)ccc12 | 21.8% | 76.1% | 63.3% | 70.6% | 51.8% | 40.5% | 23.5% | 52.4% | 53.2% | –
CC1Cc2c(Cl)ncnc2N(C)c2ccc(Cl)cc21 (stereo not given) | 6.35% (active) | -3.81% (active) | 39.8% | 7.91% (active) | 12% | 30.5% | 9.74% (active) | 23.4% | 13.1% | –
CC(C)[N+](C)(C)CC(O)COc1cccc2ccccc12 (stereo not given) | 107% | 94.1% | 94.6% | 116% | 110% | – | 96.8% | 128% | 108% | –
O=C(Nc1cc(F)cc2cccnc12)c1cnc(N2CCNCC2)cn1 | 29.5% | 93.1% | 83.4% | 11.2% | 100% | 43.5% | 6.04% (active) | 82.2% | 87.6% | –
c1cc2ccc1CNCCN1CCNCc3ccc(cc3)Oc3ccc(cc3)CNCCN(CCNCc3ccc(cc3)O2)CCNCc2ccc(cc2)Oc2ccc(cc2)CNCC1 | -40.1% (active) | -49% (active) | -55.1% (active) | -77.6% (active) | – | -64.3% (active) | -94.6% (active) | – | 103% | –
COc1ccc(C2=C(c3cn(C)c4ccccc34)C(=O)OC2)cc1OC | 29.1% | 40% | 64.9% | 39.8% | – | 43.4% | -8.6% (active) | 22.5% | 22.7% | –
COc1ccc(/C=C(/C(=O)c2ccc(Cl)cc2)C(=O)C(F)(F)F)cc1 | 76.2% | 90.2% | 103% | 96.3% | 100% | 96% | 98.7% | 96.2% | 95.8% | –
O=C(N=c1n(-c2ccccc2)nc2n1CCN2C1=NCCN1)c1ccc(Cl)cc1 | 43.6% | 91.9% | 95.9% | – | 90.2% | 58% | 91.7% | 93.1% | 93.6% | –
COc1ccccc1S(=O)Nc1ccccc1 (stereo not given) | 82.7% | 99.9% | – | 110% | 105% | 107% | 107% | 82% | 105% | –
CCCc1cc2cc(-n3nc(C)c4c3CC(C)(C)CC4=O)cc(NC3CCSCC3)c2c(=O)[nH]1 | 33.8% | 49.9% | 97% | 97.5% | – | 74.1% | 87% | 79.2% | 82.2% | –
CCCCCn1c(C)cc(/C=C\c2ccc3cc(C)ccc3[n+]2C)c1C | 9.57% (active) | -43.5% (active) | 12% | -8.22% (active) | – | -84% (active) | – | -24.4% (active) | 59.1% | –
COc1ccc(-c2cc(-c3ccccc3)nc(NCCNc3ccnc4cc(Cl)ccc34)n2)cc1 | -7.13% (active) | -34.4% (active) | -96.6% (active) | -48.8% (active) | – | -74.1% (active) | -82.6% (active) | -53.9% (active) | -71.9% (active) | –
CC(C)=CC/C=C(/C)[C@H]1CC[C@]2(C)[C@@H]1CC[C@@H]1[C@@]3(C)CCC(=O)NC(C)(C)[C@@H]3CC[C@]12C | 12.3% [100 µM] | -31.4% [100 µM] (active) | 9.08% [100 µM] (active) | – | 38.6% [100 µM] | -67.6% [100 µM] (active) | -63.9% [100 µM] (active) | -17.7% [100 µM] (active) | 13% [100 µM] | –
CCCCCCCCCCCCCCNC(=O)Nc1ccc(Cl)c(Cl)c1 | 95% | 72.6% | 64.8% | 24.7% | – | – | 15.5% | 84.2% | -0.731% (active) | –
Cn1cc(-c2noc(C(=O)c3cn(C)c4ncccc34)n2)c2ccccc21 | 74.9% | 94.5% | 96.1% | 57.7% | – | 80.7% | 103% | 88.5% | 92.3% | –
CCCCN(CC)CC(CC)Nc1cc(OC)cc2cccnc12 (stereo not given) | 113% | 105% | 103% | 115% | – | – | 107% | – | 101% | –
CCOc1cccc2c(NC(C)CCCN(CC)CC)c(C)cnc12 (stereo not given) | 96.6% | 107% | 106% | 108% | 95.8% | 102% | – | – | 114% | –
CCCCCCCCCCCCCCCCCCNC(=S)N/N=C/c1ccc(OC)c(OC)c1 | 81.2% | 89.7% | 93.8% | 98.5% | 98.5% | 94.2% | – | 100% | 97.3% | –
O=S(=O)(c1ccc(N/N=C\c2ccccc2Cl)cc1)c1ccc(N/N=C/c2ccccc2Cl)cc1 | 88.5% | – | 82.6% | 84.1% | 98% | 73.8% | – | 83% | 84.5% | 86.5%
C[C@@H]1C[C@H]2C(=O)O[C@@H](C)[C@H](NC(=O)[C@H](Cc3cc(F)cc(F)c3)NC(=O)Nc3ccc(C4CC4)cc3F)C(=O)N3CCC[C@H]3C(=O)N3CCCC[C@H]3C(=O)N[C@@H](C)C(=O)N2C1 | 27.8% | – | -2.59% (active) | 7.8% (active) | – | 28.5% | 5.07% (active) | 18.1% | 14.9% | 11%
CCCCCCCCCCCCCC[n+]1cccc(C(N)=O)c1 | -25.9% (active) | – | 44.2% | 14.5% | 23.3% | – | -32.4% (active) | – | 105% | 18%
COc1cc2c(c(OC)c1OC)-c1cc(I)c(O)cc1[C@@H](NC(C)=O)CC2 | 33.2% | – | 49.2% | 37.3% | – | -3.77% (active) | 17.5% | 76.4% | 25.4% | 12.6%
COc1ccc2c(c1)c(-c1noc(-c3cn(C)c4ncc(F)cc34)n1)cn2C | 83.8% | – | 87.6% | 18.4% | 79.1% | 69.6% | 42% | 91% | 68.3% | 63.7%
CC1(C)NCCC[C@]2(C)[C@H]3C=CC4=C5C[C@](C)(CO)CC[C@]5(C)CC[C@@]4(C)[C@]3(C)CC[C@@H]12 | -5.08% [100 µM] (active) | – | -98.7% [100 µM] (active) | – | -80.1% [100 µM] (active) | -84.5% [100 µM] (active) | -78.8% [100 µM] (active) | -46.8% [100 µM] (active) | -86.4% [100 µM] (active) | -57.8% [100 µM] (active)
